Experiment [1] has as its target Cellular tumor antigen p53 (Homo sapiens) (UniProt P04637). Put plainly: Primary qHTS for small molecule compounds that upregulate eGFP-tagged delta133p53alpha (in N-terminal) cells. (AID 2060322). Also: nearly all actives have a fitted effect of over 75% in size.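 As to activation: cells pre-induced with doxycycline then dosed without doxycycline; series mostly up to about 56 µM; 0% = DMSO vehicle and 100% = reference activator.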 Particulars: NCI-H358 eGFP-delta133p53alpha fluorescence, 24 h; activation: active compounds read high. Summed up:
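NCI-H358 cells pre-induced 24 h with 10 ng/ml doxycycline for eGFP-delta133p53alpha, plated dox-free and exposed 24 h at 37C to titrated compounds. Fixed, Hoechst-stained; gated GFP peak intensity by laser scanning cytometry, normalized to DMSO (0%) and 57.5 uM 5-azacytidine (100%).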
For orientation: Quantitative high-throughput screening tests each substance at several concentrations.

Experiment [2] is described as follows: BET inhibitor-based combinations targeting novel dependencies in MECOM-rearranged (r) AML: SET-2 cell line (AID 2202231). Also: nearly all actives have a fitted effect of over 35% in size.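 As to viability: plate controls were DMSO treated cells for no effect and wells without cells for full effect.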 The following applies: SET-2 AML cells viability, CellTiter-Glo luminescence, 48 h; viability: active compounds read low, concentration not given here. Summed up: (§1)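 Each compound was tested at eleven concentrations on cells seeded at 500/well. After two days' incubation, ATP-based luminescence reported viability; responses relative to DMSO and blank wells yielded AUC and cell-line-centred Z-AUC.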
In general terms: In ATP-based viability assays light output follows the ATP content of the culture.

The nature of experiment [3]: BET inhibitor-based combinations targeting novel dependencies in MECOM-rearranged (r) AML: MV-4-11 cell line (AID 2202233). Also: nearly all actives have a fitted effect of over 45% in size. Summed up:
(§2)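 First, 500 cells per well were seeded; next, drugs were pinned as 11-point doses; then plates sat 48 hr in the incubator; finally CellTiter-Glo was added and luminescence read, with AUC and Z-AUC computed.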

The nature of experiment [4]: BET inhibitor-based combinations targeting novel dependencies in MECOM-rearranged (r) AML: HNT-34 cell line (AID 2202234). Also: nearly all actives have a fitted effect of over 35% in size. An outline of the steps: as §2
A short description of experiment [5]: BET inhibitor-based combinations targeting novel dependencies in MECOM-rearranged (r) AML: UCSD-AML1 cell line (AID 2202235). Also: nearly all actives have a fitted effect of over 40% in size. Summed up: as §2
The nature of experiment [6]: BET inhibitor-based combinations targeting novel dependencies in MECOM-rearranged (r) AML: AML-191 cell line (AID 2202236; also: nearly all actives have a fitted effect of over 35% in size). Summed up:
as §1

Experiment [7] is described as follows: BET inhibitor-based combinations targeting novel dependencies in MECOM-rearranged (r) AML: AML-194 cell line (AID 2202237; also: nearly all actives have a fitted effect of over 40% in size). Summed up: as §1
The nature of experiment [8]: BET inhibitor-based combinations targeting novel dependencies in MECOM-rearranged (r) AML: OCI-AML3 cell line (AID 2202232). Also: nearly all actives have a fitted effect of over 35% in size. Particulars: Potency: OCI-AML3 viability. Summed up: as §1

Where “and” joins values, the source holds several entries; their conditions need not be identical. Equal values may be shown once. Records with an inconclusive call do not appear. Unmarked numbers belong to inactive results. Calls of active or inactive are those of the source. Calls follow the shape of the dose curve; as a rule, active = well fitted curve in the direction sought with a large enough effect; inconclusive = small, poorly fitted or top-dose-only effect, or another doubt; inactive = no such curve, though single readings can be large; an effect the other way counts as inactive or inconclusive.

The viability is a read-out of living cells in per cent, often relative to untreated cells.
Potency is read from the fitted curve at half-maximal effect.

Chain of Cellular tumor antigen p53 (Homo sapiens) (P04637 whole entry, looked up): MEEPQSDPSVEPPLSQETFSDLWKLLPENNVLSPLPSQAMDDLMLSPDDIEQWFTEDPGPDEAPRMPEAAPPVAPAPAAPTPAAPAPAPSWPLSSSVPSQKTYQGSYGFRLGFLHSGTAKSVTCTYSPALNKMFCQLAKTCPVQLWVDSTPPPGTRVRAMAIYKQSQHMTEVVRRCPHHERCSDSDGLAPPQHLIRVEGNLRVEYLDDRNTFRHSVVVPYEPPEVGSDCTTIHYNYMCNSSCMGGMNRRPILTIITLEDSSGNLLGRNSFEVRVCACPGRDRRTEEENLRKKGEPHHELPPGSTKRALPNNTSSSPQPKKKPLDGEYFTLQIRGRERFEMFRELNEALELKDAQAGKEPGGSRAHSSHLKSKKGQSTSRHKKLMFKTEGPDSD

As to `Cc1ccc(S(=O)(=O)NC(=O)NN2CC3CCCC3C2)cc1` (stereo unspecified), the activation in experiment [1] is 8.47% and 8.97%. Besides, the viability in experiment [2] was 120%. Besides, the Potency entry in experiment [3], in experiment [4], in experiment [5], in experiment [6] and in experiment [7] was “inactive” each time.
On to `Cn1c(=O)c2c(ncn2CC(O)CO)n(C)c1=O` (stereo unspecified), for which the activation in experiment [1] is 5.02% and 16.6%. In addition, the viability in experiment [2] is 118%. The Potency result in experiment [3], in experiment [4], in experiment [5], in experiment [6] and in experiment [7] was “inactive” each time.
Turning to `CC(=O)NC(CS)C(=O)O` (stereo unspecified), in experiment [1], the activation was 60.6%. The viability in experiment [2] is 104%. The Potency entry in experiment [3], in experiment [4], in experiment [5], in experiment [6] and in experiment [7] was “inactive” in each case.
`CCN(CC)CCCCNc1ncc2c(n1)N(C)C(=O)N(c1c(Cl)c(OC)cc(OC)c1Cl)C2`: the activation in experiment [1] was -7.31%. The Potency in experiment [2] is 18.6 µM (active); in experiment [3], 14.8 µM (active); in experiment [4], 10.5 µM (active).
For `Cn1cc(-c2ccc3nnc(Sc4ccc5ncccc5c4)n3n2)cn1`, the activation in experiment [1] was -0.663%. For the same molecule, in experiment [2], the viability was 107%. For the same molecule, the Potency entry in experiment [8], in experiment [5], in experiment [6] and in experiment [7] was “inactive” throughout.
Take `c1ccc2c(-c3cnn4cc(-c5ccc(N6CCNCC6)cc5)cnc34)ccnc2c1`: the activation in experiment [1] is 75.9%. Also, the Potency in experiment [2] is 3.32 µM (active); in experiment [3] it was 0.934 µM (active); in experiment [4], 4.68 µM (active); in experiment [5] it was 2.95 µM (active); in experiment [6], 2.63 µM (active); in experiment [7], 2.63 µM (active).
For the molecule `O=[N+]([O-])c1ccc(Nc2ccccc2-c2ccccc2)c2nonc12`, the Potency in experiment [1] is 9.68 µM (active); in experiment [2], 20.9 µM (active); in experiment [3] it was 26.3 µM (active); in experiment [4] it was 23.5 µM (active); in experiment [6] it was 20.9 µM (active). The Potency result in experiment [5] was “inactive”.
Take `COCCCN1CCC(NC(=O)c2cc(Cl)c(N)c3c2OCC3)CC1`: in experiment [1], the activation was -6.16%. In experiment [2], the viability is 118%. The Potency entry in experiment [3], in experiment [4], in experiment [5] and in experiment [6] was “inactive” throughout.
For `Cc1nnc(NS(=O)(=O)c2ccc(N)cc2)s1`, the activation in experiment [1] is -14.2% and -3.76%. Also, in experiment [2], the viability was 113%. The Potency entry in experiment [3], in experiment [4], in experiment [5], in experiment [6] and in experiment [7] was “inactive” in each case.
Turning to `C[C@H]1COC2=C1C(=O)C(=O)c1c2ccc2c1CCCC2(C)C`, in experiment [1], the activation was -1.94%. The Potency in experiment [2] was 20.9 µM (active); in experiment [3] it was 13.2 µM (active).
Consider `CNNCc1ccc(C(=O)NC(C)C)cc1`, for which the activation in experiment [1] was -0.837%. Further, the viability in experiment [2] was 112%. Further, the Potency result in experiment [3], in experiment [4], in experiment [5], in experiment [6] and in experiment [7] was “inactive” in each case.
Take `O=c1cc(-c2ccccc2)oc2cc(O)cc(O)c12`: the activation in experiment [1] is 3.3%. Besides, the viability in experiment [2] is 85.1%. The Potency in experiment [3] was 16.6 µM (active); in experiment [4], 23.5 µM (active).
`COc1cc(C(C)C)c(Oc2cnc(NC(CO)CO)nc2N)cc1I`: the activation in experiment [1] is -13.5%. The viability in experiment [2] is 99.2%. The Potency entry in experiment [8], in experiment [5], in experiment [6] and in experiment [7] was “inactive” in each case.
Take `CCCNS(=O)(=O)Nc1ncnc(OCCOc2ncc(Br)cn2)c1-c1ccc(Br)cc1`: the activation in experiment [1] is -5.9%. Also, the viability in experiment [2] is 97.8%. In addition, the Potency result in experiment [8] and in experiment [7] was “inactive” each time.
Turning to `CCc1cc(Nc2nccc(-c3c(-c4ccc(OC)c(C(=O)Nc5c(F)cccc5F)c4)nc4ccccn34)n2)c(OC)cc1N1CCC(N2CCN(S(C)(=O)=O)CC2)CC1`, the activation in experiment [1] is 14.2% and 2.68%. In experiment [2], the viability is 113%. For the same molecule, the Potency entry in experiment [8] was “inactive”. Further, the Potency was 10.5 µM (active) in experiment [5], 11.8 µM (active) in experiment [6] and 11.8 µM (active) in experiment [7].
On to `COc1cc2nccc(Oc3ccc(NC(=O)Nc4ccc(F)cc4F)c(F)c3)c2cc1OC`, for which, in experiment [1], the activation was 5.39%. Also, the viability in experiment [2] was 108%. In addition, the Potency in experiment [3] was 0.0934 µM (active); in experiment [4] it was 1.66 µM (active); in experiment [5] it was 2.09 µM (active).
Regarding `Cc1ccc(-n2nc(C(C)(C)C)cc2NC(=O)Nc2ccc(OCCN3CCOCC3)c3ccccc23)cc1`, the activation in experiment [1] is 23.4%. In experiment [2], the viability was 102%. Further, the Potency in experiment [8] and in experiment [6] was 18.6 µM (active) in each case. Further, the Potency result in experiment [5] and in experiment [7] was “inactive” each time.
For `C[C@@H]1CN(CC(=O)Nc2ccc3c(c2)Cc2cccc(-c4cc(=O)cc(N5CCOCC5)o4)c2S3)C[C@H](C)O1`, the Potency was 27.3 µM (active) in experiment [1] and 14.8 µM (active) in experiment [3]. The viability in experiment [2] is 86.1%.
Turning to `CCC(C)(C)c1ccc(CC(C)CN2C[C@@H](C)O[C@@H](C)C2)cc1` (stereo partly specified), the activation in experiment [1] is -16.4%. In addition, the viability in experiment [2] was 82.6%. Further, the Potency entry in experiment [8], in experiment [5] and in experiment [7] was “inactive” in each case.
`C[C@]12CCC3c4ccc(O)cc4CCC3C1CCC2=O` (stereo partly specified): the activation in experiment [1] is -0.196%. In addition, the viability in experiment [2] is 99.9%. Besides, the Potency entry in experiment [8], in experiment [6] and in experiment [7] was “inactive” in each case. For the same molecule, in experiment [5], the Potency was 26.3 µM (active).
As to `Cc1ccc(/C=N/NC(=O)c2ccccc2Oc2ccccc2)o1`, in experiment [1], the activation was -11.8%. Besides, the viability in experiment [2] was 107%. In addition, the Potency result in experiment [8], in experiment [6] and in experiment [7] was “inactive” each time.
In the case of `COc1cc(C[C@@H](CO)[C@H](CO)Cc2ccc(O)c(OC)c2)ccc1O`, the activation in experiment [1] is -3.34%. In addition, the viability in experiment [2] is 120%. For the same molecule, the Potency result in experiment [3], in experiment [4], in experiment [5], in experiment [6] and in experiment [7] was “inactive” in each case.
On to `Fc1ccc(Cl)cc1-c1nc(Nc2ccncc2)c2nccnc2n1`, for which the activation in experiment [1] was 0.772%. Moreover, the viability in experiment [2] was 110%. Moreover, the Potency entry in experiment [3], in experiment [4], in experiment [5], in experiment [6] and in experiment [7] was “inactive” in each case.

Source of the values: PubChem BioAssay (NCATS).
